Screening data (PubChem BioAssay)
In the library only some 3.5% were active in any assay of this set; here they are far more common.
Pf apPOL inh – Pf-apPOL DNA polymerase inhibition. 210,000 compounds, 0.25% hits. AID 1794808. Recombinant Pf-apPOL, molecular beacon fluorescence, 1.5 h. inhibition, % at 10 µM
mHTT CaM bind – mHTT-calmodulin interaction abrogation | AlphaScreen His-mHTT/GST-CaM binding, luminescence | inhibition, % at 15 µM | 190,000 compounds, 3.6% hits | P42858
Hits are given with their value; – = inactive; · = no result given; ! = not confirmed by another sample. Cut-off read from the data, not from the text of the source: active = inhibition above about 50%; inactive = the rest.

SMILES | Pf apPOL inh | mHTT CaM bind
CCN(Cc1ccncc1)C(=O)c1ccc(-c2cccc(Cl)c2)s1 | – | 74.6
CCOc1cccc(C(Nc2cccc(C)n2)c2ccc3ccc(C)nc3c2O)c1 (centres undefined) | – | 70
C#CCOC(C)n1cccc1-c1cccs1 (centres undefined) | · | –
Cc1cc(=O)n(CC(=O)Nc2ccc(Cl)cc2)c(N2CCCC2)n1 | – | 58
O=C(NCCC1=CCCCC1)C(=O)NCC1(O)CCOc2ccccc21 (centres undefined) | – | –
Cn1cc(CN2CCC(C(=O)NCc3ccco3)CC2)c2cc(Cl)ccc21 | – | –
O=C1NC(=O)C(=Cc2ccc(N3CCc4ccccc4C3)c([N+](=O)[O-])c2)C(=O)N1 | – | –
Cc1ccc(S(=O)(=O)N(CC(=O)NCc2cccnc2)Cc2ccc(Cl)c(Cl)c2)cc1 | – | 54!
COC(=O)CNC(=O)N1CCC2(CC1)Nc1cc(F)ccc1-n1cccc12 | – | –
O=C(CSc1nccn1-c1ccccc1)Nc1cc(C(F)(F)F)ccc1Cl | – | –
Cc1ccc(C)c(N2CCC(C(=O)Nc3cccc(Cl)c3)C2=O)c1 (centres undefined) | – | –
CCN1C(=O)C(C)(C(=O)Nc2ccccc2)Oc2cccnc21 (centres undefined) | – | –
O=S(=O)(NC1CCCCC1)c1ccc2[nH]c3c(c2c1)CCCC3 | – | 87
OCCOC1CCCc2oc(-c3ccccc3)c(C#CC3(O)CCCCC3)c21 (centres undefined) | – | –
CCOc1cc(/C=C2/SC(=Nc3ccccc3Cl)NC2=O)ccc1O | – | 53
CCOC(=O)C1C(=O)C=C(c2cccs2)CC1c1cccc([N+](=O)[O-])c1 (centres undefined) | – | –
O=C(O)c1cccc(N2C(=O)/C(=C/c3ccc([N+](=O)[O-])cc3)C=C2c2ccccc2)c1 | – | –
Cc1ccc2c(c1)/C(=C/c1ccc(Br)cc1)c1cccnc1-2 | · | –
O=C(CSc1nc2ccccc2[nH]1)c1ccc(Cl)c(Cl)c1 | – | 51.1
O=C(Nc1cccc(C(F)(F)F)c1)c1oc(=O)c2ccccc2c1-c1ccccc1 | – | –
Oc1ccc(CNc2ccc3cn[nH]c3c2)cc1 | – | –
CCCc1nnsc1C(=O)NCC1(c2ccccc2)CCOCC1 | – | –
O=C(Cc1c[nH]c2ccccc12)N(CC1CCCO1)C1(C(=O)NC2CCCCC2)CCCCC1 (centres undefined) | – | 87
C#CCOc1ccc(/C=C2\C(=O)ON=C2C)cc1OC | – | –
COc1ccc(-c2noc(C3CCN(CC(=O)Nc4ccc(C)cc4)CC3)n2)cc1 | – | –
SMILES | Pf apPOL inh | mHTT CaM bind
CC(C)S(=O)(=O)Nc1ccc2c(c1)CN(C(=O)c1ccco1)CC2 | – | –
COCCn1cc2c3c(cccc31)CN(C(=O)Cc1ccccc1Cl)CC2 | – | 71
O=C(O)c1cccc2c1NC(c1ccccc1[N+](=O)[O-])C1CC=CC21 (centres undefined) | – | 92.0
O=C(C(c1ccccc1)c1ccccc1)N1CCN(c2ccc([N+](=O)[O-])cc2)CC1 | – | –
Cc1cccc(CNC(=O)c2cccc(C3CCCN(C(=O)NC(C)C)C3)c2)c1 (centres undefined) | – | –
CC(C)(C)c1ccc(C(=O)N2N=C(c3ccc([N+](=O)[O-])cc3)CC2(O)C(F)(F)F)cc1 (centres undefined) | – | –
CN(C)c1ncncc1N1CCC(C(=O)N2CCCC2)CC1 | – | –
Cc1cc(-c2csc(Nc3ncccn3)n2)ccc1F | – | –
Cc1ccccc1-n1nc(C(=O)N2CCC(C)CC2)nc1C | – | –
O=C(CCC(=O)N1CCN(Cc2csc(-c3ccccc3)n2)CC1)c1ccccc1 | – | –
CC(C)c1nc2c(c(=O)n1CC(=O)Nc1ccc(F)cc1)CN(Cc1ccccc1)CC2 | – | –
Cc1cc(NC=C2C(=O)c3ccccc3N(C)S2(=O)=O)nc(C)n1 | – | ·
COc1ccc(C2=NC(c3ccc(OC)c(OC)c3)NC(c3ccccc3O)C2)cc1 (centres undefined) | – | 53.0
Cc1ccc(CN(Cc2ccc3c(c2)OCO3)C(=O)c2cccc(Cl)c2)o1 | – | –
CCC[C@H]1[C@@H](OC(=O)N2CCN(c3ccccc3)CC2)CC[C@@]23CCCN2C(=O)CCC[C@@H]13 | – | 99
CCn1c(C(=O)N2CCN(Cc3ccccc3)CC2)cc2sccc21 | – | 57
COc1ccc(-c2c3c(=O)n(C)c(=O)n(C)c3cn2-c2ccccc2)cc1 | – | –
Cc1csc2nc(CSc3nc4ccccc4[nH]3)cn12 | – | –
OC(COCC1CC2CCC1C2)CN1CCc2ccccc2C1 (centres undefined) | – | –
Cc1cccc(NS(=O)(=O)c2ccc(C)c([N+](=O)[O-])c2)n1 | – | –
Nc1cc(S(=O)(=O)O)c(N)c2c1C(=O)c1ccccc1C2=O | – | ·
COc1ccc(Cl)cc1NC(=O)CSc1nccn1-c1cccc(C)c1C | – | 56.0
Cc1cc(C)cc(NC(=O)C2CC(=O)N(Cc3ccc(F)cc3)C2)c1 (centres undefined) | – | –
COc1ccc(NC(=O)CSc2nc3nc(C)c(Cc4ccccc4C)c(C)n3n2)cc1OC | – | 55
N#CC(C#N)=C(SCc1c(F)cccc1Cl)SCc1c(F)cccc1Cl | 72.0! | ·
SMILES | Pf apPOL inh | mHTT CaM bind
CCOc1ccc(OCCNC(=O)c2cccs2)cc1 | – | –
Cc1ccc(C)n1-c1ccc(Cl)c(C(=O)NN)c1 | – | –
CC1=Nc2cc(C(=O)NCCN3CCOCC3)ccc2Sc2ccc(Cl)cc21 | – | –
Clc1ccc(N2COc3cc4c(cc3C2)OCO4)cc1 | – | –
Cc1nc(-c2ccccc2)sc1C(=O)N1CCC(C(C)C(=O)NC2CCCC2)CC1 (centres undefined) | – | 100
COc1ccc(C(NC(=O)Cc2ccccc2)c2ccc3cccnc3c2O)cc1OC (centres undefined) | 87! | 100
Brc1csc(CN2CCc3nc(N4CCOCC4)ncc3C2)c1 | – | 56.5
CCOC(=O)Cc1nc(-c2ccccn2)n[nH]1 | – | 98
CC1(CC(=O)Nc2ccccc2)NN=C(c2ccccc2)S1 (centres undefined) | – | 73.0
CCN(CC)c1ccc(C2NN=C(Cc3ccccc3)S2)cc1 (centres undefined) | – | 85
COc1ccc(/C=C2\SC(=Nc3cc(C)cc(C)c3)NC2=O)cc1 | – | –
CC(=O)C1=C(C)NC(SCC(=O)c2ccc(Cl)cc2)=C(C#N)C1c1cccc([N+](=O)[O-])c1 (centres undefined) | – | –
O=C(Nc1ccccc1F)N1CC2CCCN2c2ccccc21 (centres undefined) | – | –
CC(C)(C)[C@@H]1CCC(=O)N(CC[C@H](Sc2ccccc2)c2ccccc2)CC1 | – | –
Cc1ccc(-c2csc(=Nc3ccccc3)n2CCO)cc1 | – | 52
CCc1ccccc1NC(=O)CN1CCC2(CC1)N=C(c1cccc(F)c1)C(=O)N2 | – | –
COc1cccc(CNC(=O)c2cc(-c3cccnc3)nc3ccccc23)c1 | – | –
